This is one part of the list. Calls of active or inactive are those of the source. Cut-off read from the data, not from the text of the source: active = inhibition above about 39%; inactive = the rest.
Target: Cysteine protease ATG4B (Homo sapiens) (UniProt Q9Y4P1)
Assay: re-tested blockers of ATG4B cleavage activity – biochemical, fluorescence, single concentration, confirmation (AID 504757)
Settings: ATG4B protease fluorescent substrate cleavage assay; at 8.33 µM; hits give high values

Sequence of Cysteine protease ATG4B (Homo sapiens) (Q9Y4P1 whole entry, looked up): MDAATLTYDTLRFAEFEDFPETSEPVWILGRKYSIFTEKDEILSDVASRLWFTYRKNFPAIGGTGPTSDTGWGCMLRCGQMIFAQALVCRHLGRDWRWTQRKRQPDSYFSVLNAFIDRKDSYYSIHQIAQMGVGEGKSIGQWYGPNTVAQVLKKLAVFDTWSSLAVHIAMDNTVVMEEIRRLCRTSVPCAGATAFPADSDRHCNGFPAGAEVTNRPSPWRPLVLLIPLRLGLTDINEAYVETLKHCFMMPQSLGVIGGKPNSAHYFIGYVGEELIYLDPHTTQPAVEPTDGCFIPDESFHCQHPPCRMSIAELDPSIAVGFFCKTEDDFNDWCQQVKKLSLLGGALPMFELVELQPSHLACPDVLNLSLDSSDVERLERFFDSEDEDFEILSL

With Cc1cc(OCc2cc(C(=O)O)oc2C)c2c3c(c(=O)oc2c1)CCCC3 the inhibition was 66.3% (active).

— PubChem BioAssay AID504757 (Sanford-Burnham Center for Chemical Genomics, 2011)
